# The full ranking holds about 33,000 sequences; the median of “E-score (-0.5 to 0.5)” is about -0.021, and the highest 2% start at about 0.32. The entries come from a sample that favours the highest values as a whole.
# Target: T1, Zap1 (UniProt P47043)
# T1 sequence: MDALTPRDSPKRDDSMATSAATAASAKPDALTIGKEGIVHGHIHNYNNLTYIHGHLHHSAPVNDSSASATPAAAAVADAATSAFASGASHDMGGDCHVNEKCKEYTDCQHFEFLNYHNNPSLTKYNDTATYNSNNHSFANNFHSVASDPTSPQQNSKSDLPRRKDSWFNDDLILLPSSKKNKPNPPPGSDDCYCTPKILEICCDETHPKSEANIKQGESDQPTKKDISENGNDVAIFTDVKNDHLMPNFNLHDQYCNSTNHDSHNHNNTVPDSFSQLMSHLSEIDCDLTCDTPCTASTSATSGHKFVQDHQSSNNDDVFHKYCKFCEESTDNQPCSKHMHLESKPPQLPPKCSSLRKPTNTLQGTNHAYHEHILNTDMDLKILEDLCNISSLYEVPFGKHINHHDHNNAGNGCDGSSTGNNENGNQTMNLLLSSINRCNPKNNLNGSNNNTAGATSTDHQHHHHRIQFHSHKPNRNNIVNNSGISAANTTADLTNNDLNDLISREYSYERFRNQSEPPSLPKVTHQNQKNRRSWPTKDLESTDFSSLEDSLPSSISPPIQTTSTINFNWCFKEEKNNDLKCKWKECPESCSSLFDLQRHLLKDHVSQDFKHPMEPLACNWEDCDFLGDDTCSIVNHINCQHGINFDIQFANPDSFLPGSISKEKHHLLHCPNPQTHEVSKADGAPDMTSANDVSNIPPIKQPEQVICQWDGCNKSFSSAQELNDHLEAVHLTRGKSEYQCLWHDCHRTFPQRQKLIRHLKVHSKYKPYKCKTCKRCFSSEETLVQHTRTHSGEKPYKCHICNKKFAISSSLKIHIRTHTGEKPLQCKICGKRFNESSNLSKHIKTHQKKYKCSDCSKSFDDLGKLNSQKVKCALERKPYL
# Test: PBM E-score (8-mer binding enrichment) (E-score (-0.5 to 0.5)); higher = stronger / more preferred TF binding
# Conditions: protein concentration: 200 nM; construct: GST-full length
# Description: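 Universal 'all 10-mer' protein binding microarrays (Agilent AMADID 015681) probed with GST-tagged S. cerevisiae TFs (full-length or DBD) made by in vitro transcription/translation (PURExpress), about 100-200 nM. Bound TF was detected with fluorescent anti-GST. Each ungapped 8-mer (which stands for itself and its reverse complement) is scored by the PBM enrichment score (E-score), a modified Wilcoxon-Mann-Whitney statistic from -0.5 to +0.5, computed with the Universal PBM Analysis Suite. Scale: above 0.35 generally sequence-specific binding.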
row,Sequence,PBM E-score
1,AAATACCT,0.128
2,CAGCCAAG,-0.242
3,CCATTGAA,0.174
4,CGGACCCA,0.195
5,ACAAGCCG,-0.223
6,GGTCATTA,0.321
7,CCCTCTCA,-0.23
8,CCAGGGTC,0.19
9,GGAACCGA,-0.0122
10,AGCAAAAG,-0.146
11,CCGTAACC,0.471
12,ACCCTAGG,0.428
13,AATAACAT,0.0801
14,AGGGTGAA,0.0968
15,ACCTTGCG,0.284
16,TAAGCGCA,-0.0722
17,ACCCCGAT,0.197
18,CTGAGGTA,0.275
19,CCCATTAA,-0.0317
20,TCTGAGAA,-0.0814
21,CATGGTTA,0.415
22,AGGGGTCC,0.0654
23,ACCCACCC,0.373
24,GACCAAGA,0.0225
25,TATATATA,0.37

row,Sequence,PBM E-score
1,CAGTTACG,-0.0217
2,TAACCCCA,0.424
3,ACCTTAGG,0.216
4,ATAGGGTC,0.272
5,ATTTAGCA,0.0848
6,AGCCGCTC,-0.0957
7,ATCCAACG,-0.139
8,GTCGCGAA,-0.0334
9,AGTAAACC,0.177
10,CTAGCTCA,-0.147
11,AGTAACGG,0.126
12,CCGCAACA,0.162
13,CGAGGGTC,0.245
14,ACCCTCAC,0.251
15,AAGGGTAT,0.421
16,AGGCTAAC,-0.0255
17,GTAGGTGA,0.0614
18,TAGCCCTA,-0.0869
19,GAGGGTGC,0.138
20,GGTGGTCA,0.341
21,AATTCGAG,-0.131
22,CGCTTAGC,-0.239
23,ACGTAACT,0.0456
24,CACCCTCG,0.234
25,CCAACTAC,0.0442

row,Sequence,PBM E-score
1,AGGGTTTC,0.232
2,AACTTGAG,-0.143
3,ACAACCTG,0.23
4,TGGTCACA,0.231
5,GGTAATAA,0.338
6,AACGAATA,-0.00355
7,GTAGGGCA,-0.143
8,GGTTAAAA,0.385
9,ACCTCGAG,0.349
10,CAACCGTA,0.0143
11,ATGCTAGG,-0.159
12,GCCAACAA,0.192
13,ACCTCAAG,0.251
14,CATTAACA,0.0919
15,ATGGCCAT,0.332
16,TCCTCACA,0.0409
17,GCGTGACA,-0.136
18,CGCAACCA,0.283
19,CCTTAGAA,0.211
20,GGATACCC,0.393
21,GTATTCAA,0.123
22,CCGTACCC,0.275
23,AGACCTCA,0.0826
24,AACCACAT,0.234
25,GAGGTAAA,0.199

row,Sequence,PBM E-score
1,AGGTATCA,0.116
2,GCCCTTAA,0.112
3,GCGTAACA,-0.135
4,TCCTTAAA,0.15
5,CACACCTA,-0.0992
6,GCCCTGTA,-0.0104
7,CTCCAGAC,-0.165
8,CCACAGGG,0.1
9,AGGGTGAT,0.427
10,CCCCAGGA,-0.128
11,AACTGCCG,-0.0311
12,CGGTAACC,0.47
13,AGAGCGAA,-0.124
14,GCAACCTA,0.106
15,ATTACCTC,0.32
16,CCAGGTTA,0.382
17,CTGGTGAA,-0.0889
18,CCCATCTA,-0.0762
19,ACGGGTTA,0.408
20,ATACCCAA,0.247
21,AGGGTGGC,0.293
22,TGGGGTAA,0.347
23,GCAACTGC,-0.207
24,ATTTCTCG,0.176
25,AATGAAGT,0.0905

row,Sequence,PBM E-score
1,ACCCTATC,0.276
2,CTACCCTA,0.291
3,ACCTTTTA,0.411
4,ACCGGTTA,0.372
5,GACCCTTA,0.376
6,GCCCACAC,-0.102
7,GATGGCAA,-0.0776
8,GTACCCAA,0.234
9,GTGCTGAA,-0.117
10,TCCCATAA,0.182
11,AGTGGCTC,-0.175
12,CATGACCC,0.38
13,GGTTACAA,0.455
14,CCCCTAGA,0.147
15,GAGAGCAA,-0.227
16,ACATAACT,0.149
17,AGGTGACG,0.182
18,AAAAAGGA,0.15
19,CTGTAACC,0.463
20,ACATACGA,0.0717
21,CCCCGTAA,0.16
22,ACCCCGGC,0.119
23,ACCACCCT,0.352
24,GTACACAA,0.12
25,GTGATAAC,0.251

row,Sequence,PBM E-score
1,ATAACCGC,0.459
2,ATAACTCC,0.128
3,AAAACCAC,0.197
4,CCGTAACA,0.0988
5,GCCTTTGA,0.0766
6,TAAAGGTA,0.34
7,CGACCCTA,0.328
8,AGGTACCG,0.43
9,AGTAACAA,0.161
10,GGCATAGA,-0.0663
11,TATTAGGA,0.0916
12,GTTACAAA,0.343
13,CCCTTAAC,0.0959
14,CTTAGAGC,0.0313
15,GAGTACAC,-0.0741
16,AGTAATAT,0.178
17,CCCCGCGC,-0.138
18,GTGTAACA,0.0444
19,AAGTTACA,0.169
20,GAAAGCGC,-0.115
21,CGTGACCC,0.418
22,CCCCTAGG,0.16
23,CGCCTACG,-0.23
24,AGCCCTAG,-0.14
25,TAGACATA,0.0776

row,Sequence,PBM E-score
1,TCGCCACA,-0.04
2,CCTCTAAG,0.139
3,AGTCTTAT,-0.115
4,CGGTACCC,0.414
5,GGCGACAC,-0.0969
6,CCGGGCGC,-0.315
7,AGATAGGG,-0.0822
8,AATGACCT,0.393
9,AAGGTCCC,0.152
10,GGGTTATA,0.474
11,GCGTGACC,0.326
12,AACTAACC,0.333
13,CCAATTAC,0.103
14,ACGCATTA,0.12
15,AGGTCACG,0.406
16,ACGGTCAG,0.0381
17,AACCCACG,0.156
18,CGCAACTA,0.162
19,AGGGTACC,0.461
20,CGTTAGCC,-0.0813
21,GCCTTTAA,0.0959
22,CAGCAGAA,-0.0338
23,GGTAGACA,-0.0227
24,ACAACCCC,0.321
25,CGAGAGGA,-0.0403

row,Sequence,PBM E-score
1,CCAATAGA,-0.224
2,CGAGCGTA,-0.102
3,TACCTCCA,0.303
4,CTAGGTTC,0.0156
5,ATTAACAC,0.172
6,CGCCTGAG,-0.0453
7,ACCCCGGG,0.34
8,AACTTGCT,-0.17
9,AGTAACTC,-0.0584
10,CCTAGCAA,0.0808
11,GAGTAACC,0.399
12,AAGCACGT,-0.3
13,GCATACCA,-0.0787
14,CAATACCC,0.214
15,TACACAGA,0.0113
16,ATGACCAC,0.289
17,ACGATCGT,0.0702
18,GGTGGTGA,0.23
19,AAAGGTTC,0.293
20,CCGACCTC,-0.0902
21,ACCTTTTG,0.364
22,ACGGTAAT,0.139
23,ACATCCAA,-0.00617
24,CAACCCTC,0.258
25,AGGGAGAA,-0.148

row,Sequence,PBM E-score
1,AAGGGTAC,0.426
2,CGTCCATA,0.125
3,TAGTTAAA,0.234
4,GATACTCA,-0.029
5,CCGATAGC,-0.225
6,AGGTCACT,0.25
7,ATATCCTG,0.103
8,CAGGCGAC,-0.117
9,TAGTTACA,0.158
10,CCGTGACG,-0.0247
11,CGGCGCAG,-0.253
12,AACAGTCT,-0.14
13,CACCTCGG,0.0517
14,AGACGCTA,-0.167
15,GAGGTTCC,0.223
16,TCCATTAA,0.13
17,CCCCCTCG,-0.135
18,CAGGGGTA,0.286
19,TATGACCA,0.288
